# Data taken from article PMC7862700, “An all-to-all approach to the identification of sequence-specific readers for epigenetic DNA modifications on cytosine”.
# Legend:
# Experiment in all cases: DAPPL (digital affinity profiling via proximity ligation, sequencing); 10 mM Tris-HCl pH 7.5, 50 mM NaCl, 1 mM DTT, 4% glycerol, room temperature, 30 min; GST-TFs on glutathione beads, 16-mer random dsDNA library, 0.1% formaldehyde crosslink after washing; high values mean tight binding
# FEV = molecular target: T1, FEV (Homo sapiens, UniProt Q99581 1-238); settings: protein: recombinant; tags: N-terminal GST; dsDNA, one strand shown
# T1 sequence: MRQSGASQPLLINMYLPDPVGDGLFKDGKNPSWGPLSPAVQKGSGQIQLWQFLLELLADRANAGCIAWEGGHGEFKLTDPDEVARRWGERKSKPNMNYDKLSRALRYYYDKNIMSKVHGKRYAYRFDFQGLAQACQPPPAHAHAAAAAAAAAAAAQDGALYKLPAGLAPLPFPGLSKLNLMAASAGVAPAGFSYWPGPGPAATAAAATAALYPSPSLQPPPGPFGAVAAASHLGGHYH
# Outline: (§1)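 Each value of binding signal is a hexamer's read frequency for a factor divided by the same hexamer's frequency in the tag-only sample. Barcoded, bead-captured GST fusions of human transcription factors made in yeast were pooled with that sample and incubated with 200 nmole of a random double-stranded 16-mer DNA library in Tris/NaCl/DTT/glycerol buffer at room temperature for 30 min. Washing, 0.1% formaldehyde crosslinking, proximity ligation, PCR and Illumina NextSeq500 sequencing followed.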
# ETV5 = ETV5 (Homo sapiens, UniProt P41161 1-510); settings: protein: recombinant; tags: N-terminal GST; dsDNA, one strand shown
# Outline: as §1
# HSF1 = HSF1 (Homo sapiens, UniProt Q00613 1-529); settings: protein: recombinant; tags: N-terminal GST; chain copies: 3; dsDNA, one strand shown
# Outline: as §1
# SPIC = molecular target: T2, SPIC (Homo sapiens, UniProt Q8N5J4 1-248); settings: protein: recombinant; tags: N-terminal GST; dsDNA, one strand shown
# T2 sequence: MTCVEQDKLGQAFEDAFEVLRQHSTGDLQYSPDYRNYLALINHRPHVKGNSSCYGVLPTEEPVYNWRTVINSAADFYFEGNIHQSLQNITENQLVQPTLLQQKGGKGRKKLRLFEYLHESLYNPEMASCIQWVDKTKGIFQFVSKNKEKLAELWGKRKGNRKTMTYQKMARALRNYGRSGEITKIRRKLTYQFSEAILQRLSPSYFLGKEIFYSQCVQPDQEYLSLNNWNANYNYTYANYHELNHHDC
# Outline: as §1
# ELF4 = ELF4 (Homo sapiens, UniProt Q99607 1-663); settings: protein: recombinant; tags: N-terminal GST; dsDNA, one strand shown
# Outline: as §1
# ELK4 = molecular target: T3, ELK4 (Homo sapiens, UniProt P28324-2 1-405); settings: protein: recombinant; tags: N-terminal GST; dsDNA, one strand shown
# T3 sequence: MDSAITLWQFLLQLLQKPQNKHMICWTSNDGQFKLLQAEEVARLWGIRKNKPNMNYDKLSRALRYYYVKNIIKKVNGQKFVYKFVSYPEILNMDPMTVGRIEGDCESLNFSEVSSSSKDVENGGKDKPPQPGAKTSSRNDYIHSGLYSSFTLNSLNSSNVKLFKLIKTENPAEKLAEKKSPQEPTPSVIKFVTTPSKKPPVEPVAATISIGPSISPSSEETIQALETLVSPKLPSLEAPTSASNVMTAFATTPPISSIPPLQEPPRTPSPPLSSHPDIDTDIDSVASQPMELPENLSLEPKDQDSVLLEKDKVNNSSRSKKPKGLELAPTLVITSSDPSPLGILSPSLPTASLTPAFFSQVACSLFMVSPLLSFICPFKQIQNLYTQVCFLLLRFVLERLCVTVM
# Outline: as §1
# ETV2 = molecular target: T4, ETV2 (Homo sapiens, UniProt O00321 1-342); settings: protein: recombinant; tags: N-terminal GST; dsDNA, one strand shown
# T4 sequence: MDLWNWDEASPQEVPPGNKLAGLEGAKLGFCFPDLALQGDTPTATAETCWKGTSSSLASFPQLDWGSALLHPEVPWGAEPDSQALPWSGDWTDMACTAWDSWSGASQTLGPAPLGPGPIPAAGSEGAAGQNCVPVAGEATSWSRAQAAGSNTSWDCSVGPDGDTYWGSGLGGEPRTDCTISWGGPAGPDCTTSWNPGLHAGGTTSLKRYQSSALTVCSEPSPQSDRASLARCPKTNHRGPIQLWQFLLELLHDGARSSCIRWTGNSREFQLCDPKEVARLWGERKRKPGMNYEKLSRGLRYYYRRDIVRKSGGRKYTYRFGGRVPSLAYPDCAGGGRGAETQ
# Outline: as §1
# ELF3 = molecular target: T5, ELF3 (Homo sapiens, UniProt P78545 1-371); settings: protein: recombinant; tags: N-terminal GST; dsDNA, one strand shown
# T5 sequence: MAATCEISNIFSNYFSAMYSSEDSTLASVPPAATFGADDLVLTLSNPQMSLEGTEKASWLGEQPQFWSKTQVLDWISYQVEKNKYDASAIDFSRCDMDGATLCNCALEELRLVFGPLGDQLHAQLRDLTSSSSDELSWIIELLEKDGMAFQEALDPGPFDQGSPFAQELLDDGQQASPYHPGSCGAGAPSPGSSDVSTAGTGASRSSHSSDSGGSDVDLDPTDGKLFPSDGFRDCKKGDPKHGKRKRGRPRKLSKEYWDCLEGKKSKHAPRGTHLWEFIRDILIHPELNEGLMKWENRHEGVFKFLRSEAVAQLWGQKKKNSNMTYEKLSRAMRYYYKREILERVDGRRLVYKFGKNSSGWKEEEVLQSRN
# Outline: as §1
# CRX = CRX (Homo sapiens, UniProt O43186 1-299); settings: protein: recombinant; tags: N-terminal GST; dsDNA, one strand shown
# Outline: as §1
# ETV1 = ETV1 (Homo sapiens, UniProt P50549 1-477); settings: protein: recombinant; tags: N-terminal GST; dsDNA, one strand shown
# Outline: as §1
# ERF = molecular target: T6, ERF (Homo sapiens, UniProt P50548 1-548); settings: protein: recombinant; tags: N-terminal GST; dsDNA, one strand shown
# T6 sequence: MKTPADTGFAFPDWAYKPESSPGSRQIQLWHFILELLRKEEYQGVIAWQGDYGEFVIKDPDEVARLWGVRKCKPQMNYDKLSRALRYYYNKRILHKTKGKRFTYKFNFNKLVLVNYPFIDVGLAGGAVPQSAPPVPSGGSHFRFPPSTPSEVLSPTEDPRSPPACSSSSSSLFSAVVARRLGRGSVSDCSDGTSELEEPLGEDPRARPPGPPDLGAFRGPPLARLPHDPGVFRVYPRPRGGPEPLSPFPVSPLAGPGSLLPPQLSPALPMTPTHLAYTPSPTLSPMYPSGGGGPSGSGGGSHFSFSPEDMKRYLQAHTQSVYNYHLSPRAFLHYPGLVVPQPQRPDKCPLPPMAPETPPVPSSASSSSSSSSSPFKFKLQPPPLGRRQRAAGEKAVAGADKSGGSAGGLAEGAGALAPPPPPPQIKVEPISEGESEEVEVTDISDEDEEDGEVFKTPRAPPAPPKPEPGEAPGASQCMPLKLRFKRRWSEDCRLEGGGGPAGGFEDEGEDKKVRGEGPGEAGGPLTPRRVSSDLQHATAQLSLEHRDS
# Outline: as §1
# ETV3L = molecular target: T7, ETV3L (Homo sapiens, UniProt Q6ZN32 1-361); settings: protein: recombinant; tags: N-terminal GST; dsDNA, one strand shown
# T7 sequence: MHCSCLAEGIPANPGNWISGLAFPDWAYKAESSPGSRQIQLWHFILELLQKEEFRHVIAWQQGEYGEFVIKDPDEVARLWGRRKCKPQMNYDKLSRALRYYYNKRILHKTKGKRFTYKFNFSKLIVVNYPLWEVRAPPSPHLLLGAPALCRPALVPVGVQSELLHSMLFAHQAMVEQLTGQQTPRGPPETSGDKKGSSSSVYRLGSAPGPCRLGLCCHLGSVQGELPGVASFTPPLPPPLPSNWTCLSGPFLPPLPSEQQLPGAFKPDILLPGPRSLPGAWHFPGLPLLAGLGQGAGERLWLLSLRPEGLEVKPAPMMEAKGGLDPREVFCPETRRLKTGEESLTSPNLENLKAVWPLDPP
# Outline: as §1
# ETS2 = molecular target: T8, ETS2 (Homo sapiens, UniProt P15036 1-469); settings: protein: recombinant; tags: N-terminal GST; dsDNA, one strand shown
# T8 sequence: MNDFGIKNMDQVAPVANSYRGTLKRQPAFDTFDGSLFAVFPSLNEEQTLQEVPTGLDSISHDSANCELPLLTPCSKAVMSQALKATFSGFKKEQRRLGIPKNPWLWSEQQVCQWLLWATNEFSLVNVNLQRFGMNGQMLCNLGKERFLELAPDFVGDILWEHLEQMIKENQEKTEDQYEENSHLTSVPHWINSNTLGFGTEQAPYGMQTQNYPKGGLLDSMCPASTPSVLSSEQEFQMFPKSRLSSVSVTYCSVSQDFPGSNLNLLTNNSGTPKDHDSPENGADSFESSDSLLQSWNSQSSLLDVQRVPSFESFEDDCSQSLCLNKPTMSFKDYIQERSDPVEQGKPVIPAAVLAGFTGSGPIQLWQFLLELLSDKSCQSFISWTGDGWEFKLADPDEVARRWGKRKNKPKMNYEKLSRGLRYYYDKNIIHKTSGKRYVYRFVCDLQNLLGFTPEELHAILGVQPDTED
# Outline: as §1
# SPDEF = molecular target: T9, SPDEF (Homo sapiens, UniProt O95238 1-335); settings: protein: recombinant; tags: N-terminal GST; dsDNA, one strand shown
# T9 sequence: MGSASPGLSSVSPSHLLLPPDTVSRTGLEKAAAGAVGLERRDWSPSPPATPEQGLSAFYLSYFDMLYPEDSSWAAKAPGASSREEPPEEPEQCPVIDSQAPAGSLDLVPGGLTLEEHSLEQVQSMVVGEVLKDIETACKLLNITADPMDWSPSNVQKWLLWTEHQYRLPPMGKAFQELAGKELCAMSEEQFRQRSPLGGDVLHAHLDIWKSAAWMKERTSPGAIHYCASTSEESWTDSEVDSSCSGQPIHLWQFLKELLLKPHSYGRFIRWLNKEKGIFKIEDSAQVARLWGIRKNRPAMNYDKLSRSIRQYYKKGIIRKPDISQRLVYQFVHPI
# Outline: as §1
# ETV7 = molecular target: T10, ETV7 (Homo sapiens, UniProt Q9Y603 1-341); settings: protein: recombinant; tags: N-terminal GST; dsDNA, one strand shown
# T10 sequence: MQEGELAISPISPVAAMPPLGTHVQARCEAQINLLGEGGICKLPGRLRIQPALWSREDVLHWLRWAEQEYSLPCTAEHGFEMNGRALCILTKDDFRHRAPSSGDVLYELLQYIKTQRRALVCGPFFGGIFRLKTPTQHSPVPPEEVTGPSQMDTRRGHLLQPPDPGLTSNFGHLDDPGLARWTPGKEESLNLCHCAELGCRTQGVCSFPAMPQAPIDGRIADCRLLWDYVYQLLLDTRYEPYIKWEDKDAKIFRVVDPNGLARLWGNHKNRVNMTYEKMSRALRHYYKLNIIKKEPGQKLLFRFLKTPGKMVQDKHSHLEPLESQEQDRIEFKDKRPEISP
# Outline: as §1
# ELF5 = molecular target: T11, ELF5 (Homo sapiens, UniProt Q9UKW6-2 1-255); settings: protein: recombinant; tags: N-terminal GST; dsDNA, one strand shown
# T11 sequence: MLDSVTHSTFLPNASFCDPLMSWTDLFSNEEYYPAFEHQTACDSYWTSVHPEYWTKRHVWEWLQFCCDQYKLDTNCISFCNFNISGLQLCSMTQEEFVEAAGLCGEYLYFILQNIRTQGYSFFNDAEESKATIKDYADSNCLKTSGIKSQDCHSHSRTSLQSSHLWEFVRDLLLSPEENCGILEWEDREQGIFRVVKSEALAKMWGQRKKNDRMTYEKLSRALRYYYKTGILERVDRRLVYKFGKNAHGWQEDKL
# Outline: as §1
# ETV3 = molecular target: T12, ETV3 (Homo sapiens, UniProt P41162-2 1-143); settings: protein: recombinant; tags: N-terminal GST; dsDNA, one strand shown
# T12 sequence: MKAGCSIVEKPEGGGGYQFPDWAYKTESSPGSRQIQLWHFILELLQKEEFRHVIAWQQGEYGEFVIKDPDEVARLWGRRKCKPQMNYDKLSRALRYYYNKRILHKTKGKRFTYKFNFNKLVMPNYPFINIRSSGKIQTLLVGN
# Outline: as §1
# ETV6 = ETV6 (Homo sapiens, UniProt P41212 1-452); settings: protein: recombinant; tags: N-terminal GST; dsDNA, one strand shown
# Outline: as §1
# ETV5, sequence (P41161 whole entry): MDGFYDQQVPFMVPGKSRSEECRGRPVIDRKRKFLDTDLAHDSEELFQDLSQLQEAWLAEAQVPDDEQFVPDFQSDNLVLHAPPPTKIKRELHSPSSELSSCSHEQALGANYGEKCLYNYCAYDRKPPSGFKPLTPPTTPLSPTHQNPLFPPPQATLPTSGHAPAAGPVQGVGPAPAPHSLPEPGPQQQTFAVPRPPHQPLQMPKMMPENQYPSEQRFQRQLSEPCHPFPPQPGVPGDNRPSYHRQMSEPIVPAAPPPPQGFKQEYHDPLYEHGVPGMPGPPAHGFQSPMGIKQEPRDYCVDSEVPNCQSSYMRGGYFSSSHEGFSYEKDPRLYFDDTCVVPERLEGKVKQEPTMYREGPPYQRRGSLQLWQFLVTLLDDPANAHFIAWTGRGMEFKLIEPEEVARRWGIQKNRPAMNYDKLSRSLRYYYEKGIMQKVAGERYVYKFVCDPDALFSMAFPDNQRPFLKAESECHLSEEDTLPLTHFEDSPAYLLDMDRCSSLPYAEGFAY
# ELF4, sequence (Q99607 whole entry): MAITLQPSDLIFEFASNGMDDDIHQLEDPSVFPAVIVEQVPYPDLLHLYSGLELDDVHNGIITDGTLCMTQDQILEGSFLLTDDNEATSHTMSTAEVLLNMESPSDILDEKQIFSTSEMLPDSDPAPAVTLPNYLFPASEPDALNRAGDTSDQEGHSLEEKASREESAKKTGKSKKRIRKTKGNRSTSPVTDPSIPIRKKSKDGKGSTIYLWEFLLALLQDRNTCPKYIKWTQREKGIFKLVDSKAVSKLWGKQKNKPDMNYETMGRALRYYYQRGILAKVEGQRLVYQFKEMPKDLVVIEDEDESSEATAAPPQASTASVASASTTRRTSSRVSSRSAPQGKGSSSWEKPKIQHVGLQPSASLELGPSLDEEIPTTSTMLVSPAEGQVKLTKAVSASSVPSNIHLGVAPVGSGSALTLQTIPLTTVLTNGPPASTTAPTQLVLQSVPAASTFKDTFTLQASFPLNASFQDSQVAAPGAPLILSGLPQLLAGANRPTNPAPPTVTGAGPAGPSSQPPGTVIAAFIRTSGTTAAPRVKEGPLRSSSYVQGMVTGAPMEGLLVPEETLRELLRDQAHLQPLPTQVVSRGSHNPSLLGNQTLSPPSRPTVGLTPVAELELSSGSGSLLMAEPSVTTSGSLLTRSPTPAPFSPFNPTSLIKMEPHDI
# CRX, sequence (O43186 whole entry): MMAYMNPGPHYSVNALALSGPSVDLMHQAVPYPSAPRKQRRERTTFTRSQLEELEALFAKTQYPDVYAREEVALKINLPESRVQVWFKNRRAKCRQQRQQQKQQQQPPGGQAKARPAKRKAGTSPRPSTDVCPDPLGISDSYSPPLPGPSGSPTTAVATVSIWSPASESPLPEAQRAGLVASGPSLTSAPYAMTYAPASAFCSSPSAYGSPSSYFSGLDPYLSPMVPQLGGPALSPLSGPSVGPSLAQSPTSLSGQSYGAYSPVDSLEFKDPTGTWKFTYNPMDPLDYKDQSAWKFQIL
# ETV6, sequence (P41212 whole entry): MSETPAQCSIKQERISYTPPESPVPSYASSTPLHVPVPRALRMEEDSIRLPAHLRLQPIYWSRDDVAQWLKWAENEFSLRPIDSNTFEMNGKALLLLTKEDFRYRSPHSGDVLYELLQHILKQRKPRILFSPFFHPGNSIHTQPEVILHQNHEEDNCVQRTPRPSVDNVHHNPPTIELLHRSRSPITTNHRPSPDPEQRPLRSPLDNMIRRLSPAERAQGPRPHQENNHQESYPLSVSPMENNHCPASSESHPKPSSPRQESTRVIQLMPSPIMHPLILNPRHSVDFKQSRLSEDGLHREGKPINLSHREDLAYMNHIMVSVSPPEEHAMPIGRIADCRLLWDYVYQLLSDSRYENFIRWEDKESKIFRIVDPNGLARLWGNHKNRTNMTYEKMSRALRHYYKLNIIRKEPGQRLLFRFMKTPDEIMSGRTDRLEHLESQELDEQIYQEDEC
# HSF1, sequence (Q00613 whole entry): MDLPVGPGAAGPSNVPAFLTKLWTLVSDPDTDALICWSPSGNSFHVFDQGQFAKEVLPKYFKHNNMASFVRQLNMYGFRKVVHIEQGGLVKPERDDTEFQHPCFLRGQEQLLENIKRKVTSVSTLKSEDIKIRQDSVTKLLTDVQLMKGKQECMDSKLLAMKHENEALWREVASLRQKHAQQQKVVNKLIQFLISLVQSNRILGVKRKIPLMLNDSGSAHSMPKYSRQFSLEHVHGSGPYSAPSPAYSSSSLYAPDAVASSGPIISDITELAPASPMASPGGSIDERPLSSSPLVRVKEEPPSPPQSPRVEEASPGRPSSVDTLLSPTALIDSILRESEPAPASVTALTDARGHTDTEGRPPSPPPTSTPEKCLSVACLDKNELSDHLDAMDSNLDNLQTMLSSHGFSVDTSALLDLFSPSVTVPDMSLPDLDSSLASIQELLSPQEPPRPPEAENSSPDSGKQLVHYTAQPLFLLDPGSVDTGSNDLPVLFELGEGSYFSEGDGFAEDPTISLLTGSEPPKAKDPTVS
# ETV1, sequence (P50549 whole entry): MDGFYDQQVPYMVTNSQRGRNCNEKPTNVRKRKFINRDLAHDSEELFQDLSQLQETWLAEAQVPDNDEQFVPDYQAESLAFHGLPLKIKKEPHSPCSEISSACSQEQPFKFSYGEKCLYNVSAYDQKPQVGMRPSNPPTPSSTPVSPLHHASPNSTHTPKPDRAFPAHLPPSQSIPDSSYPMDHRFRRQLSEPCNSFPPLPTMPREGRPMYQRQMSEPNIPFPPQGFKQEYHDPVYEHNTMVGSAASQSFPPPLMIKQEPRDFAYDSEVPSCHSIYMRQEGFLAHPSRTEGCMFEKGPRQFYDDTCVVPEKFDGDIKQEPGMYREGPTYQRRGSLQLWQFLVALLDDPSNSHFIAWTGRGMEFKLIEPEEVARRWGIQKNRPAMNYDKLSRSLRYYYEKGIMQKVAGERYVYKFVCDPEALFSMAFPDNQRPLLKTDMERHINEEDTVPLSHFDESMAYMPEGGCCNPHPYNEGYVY
sequence,measurement,setting,value
CCGTTT,binding signal,FEV,"1.48 fold enrichment (6-mer frequency, TF over GST control)"
same,binding signal,ETV5,"1.44 fold enrichment (6-mer frequency, TF over GST control)"
same,binding signal,HSF1,"1.12 fold enrichment (6-mer frequency, TF over GST control)"
same,binding signal,SPIC,"1.44 fold enrichment (6-mer frequency, TF over GST control)"
same,binding signal,ELF4,"1.36 fold enrichment (6-mer frequency, TF over GST control)"
same,binding signal,ELK4,"1.33 fold enrichment (6-mer frequency, TF over GST control)"
same,binding signal,ETV2,"1.31 fold enrichment (6-mer frequency, TF over GST control)"
same,binding signal,ELF3,"1.44 fold enrichment (6-mer frequency, TF over GST control)"
same,binding signal,CRX,"1.06 fold enrichment (6-mer frequency, TF over GST control)"
same,binding signal,ETV1,"1.38 fold enrichment (6-mer frequency, TF over GST control)"
same,binding signal,ERF,"1.33 fold enrichment (6-mer frequency, TF over GST control)"
same,binding signal,ETV3L,"1.45 fold enrichment (6-mer frequency, TF over GST control)"
same,binding signal,ETS2,"1.4 fold enrichment (6-mer frequency, TF over GST control)"
same,binding signal,SPDEF,"1.57 fold enrichment (6-mer frequency, TF over GST control)"
same,binding signal,ETV7,"1.49 fold enrichment (6-mer frequency, TF over GST control)"
same,binding signal,ELF5,"1.51 fold enrichment (6-mer frequency, TF over GST control)"
same,binding signal,ETV3,"1.52 fold enrichment (6-mer frequency, TF over GST control)"
same,binding signal,ETV6,"1.53 fold enrichment (6-mer frequency, TF over GST control)"
